# Test results taken from PubChem BioAssay AID651930 (Southern Research Specialized Biocontainment Screening …, 2012).
# A number with no mark means an inactive call. Activity calls are given as the source filed them. No rule for the calls is given here.
# Test: Vero 76 cell cytotoxicity, dose response, cytotoxicity control for VEEV inhibitor project, set 9 (AID 651930)
# Conditions: Vero 76 cytotoxicity; series mostly up to 25 µM; viability: at the top concentration
SMILES,viability,outcome
O=c1c2cc([N+](=O)[O-])ccc2nc(CN2CCNCC2)n1-c1ccccc1F,102%,–
CCN1CCN(Cc2nc3ncc([N+](=O)[O-])cc3c(=O)n2-c2ccccc2)CC1,101%,–
CN1CCN(C)C(=Nc2ccc(C#N)cc2C(=O)Nc2cccc(F)c2)C1,84.5% [at 50 µM],–
CN(C)c1cccc(-n2c(CN3CCNCC3)nc3ccc([N+](=O)[O-])cc3c2=O)c1,99.6%,–
O=c1nc(Nc2cccc(OCc3ccccc3)c2)sc2ncccc12,73.5%,–
CCN1CCN(Cc2nc3ccc(S(=O)(=O)O)cc3c(=O)n2-c2ccccc2)CC1,97.8%,–
O=C1CN(Cc2nc3ccc([N+](=O)[O-])cc3c(=O)n2-c2ccccc2F)CCN1,93.4% [at 50 µM],–
CCN(CC)c1nc(=O)c2cccnc2s1,102% [at 50 µM],–
O=c1nc(Nc2ccc(CCc3ccccc3)cc2)sc2ncccc12,83.9% [at 50 µM],–
CN(C)c1ccc(-n2c(CN3CCNCC3)nc3ccc([N+](=O)[O-])cc3c2=O)cc1,84.7%,–
CCN1CCN(Cc2nc3ccc(-c4cccnc4)cc3c(=O)n2-c2ccccc2)CC1,87.1%,–
O=c1nc(Nc2ccc(OCc3ccccc3)cc2)sc2ncccc12,86.4% [at 50 µM],–
CCN1CCN(Cc2nc3ccc([N+](=O)[O-])cc3c(=O)n2-c2ccccc2F)CC1,–,inactive
COc1ccccc1-n1c(CN2CCNCC2)nc2ccc([N+](=O)[O-])cc2c1=O,75.6%,–
CCN1CCN(Cc2nc3ccc([N+](=O)[O-])cc3c(=O)n2-c2ccccc2)CC1,96.5%,–
CN1CCN(C)C(=Nc2cc(Cl)c(C#N)cc2C(=O)Nc2ccccc2)C1,84.8% [at 50 µM],–
CCN1CCN(Cc2nc3ccc(C(=O)O)cc3c(=O)n2-c2ccccc2)CC1,87.7%,–
CNCCCN(C)Cc1nc2ccc([N+](=O)[O-])cc2c(=O)n1-c1ccccc1,102% [at 50 µM],–
O=c1nc(Nc2ccc(F)cc2)sc2ncccc12,96.5%,–
O=c1nc(Nc2ccc(OCc3ccccc3)cc2)sc2ncc(F)cc12,86.1%,–
CCN1CCN(c2nc3ccc([N+](=O)[O-])cc3c(=O)n2-c2ccccc2)CC1,94.8%,–
